Values joined by “and” are separate entries in the source; they are usually repeats but may differ in a detail not shown here. Identical values can stand only once. Inconclusive results are not listed. Active and inactive are the calls of the source. Unless noted, the call rests on the fitted dose curve; in most records, active means well fitted inhibition curve with a large enough effect; inconclusive means small, poorly fitted or top-dose-only effect; inactive means flat fitted curve, though single readings scatter.
Key:
[1] = Drug repurposing screens with cells derived from glioblastoma tumor samples (AID 1345199); conditions: GBM patient neurospheres viability, ATP luminescence, 48 h; further: nearly all actives have a fitted effect of over 40% in size; further: potency means the concentration at half of the fitted maximal effect; on activity, negative = cell killing: on the % scale 0 is the no-effect control and ±100 the full control effect
How it was run: (§1)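 Primary testing used CD133+ neurospheres from four GBM patients, seven concentrations, 48 h exposure and ATP-based viability; confirmation added three slower-growing patient lines.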

[2] = system: astro; test: as above; conditions: viability, ATP luminescence, 48 h; series mostly up to 45.9 µM
How it was run: as §1

[3] = target: Nuclear receptor subfamily 1 group I member 2 (Rattus norvegicus) (UniProt Q9R1A7); test: qHTS assay for small molecule activators of the rat pregnane X receptor (rPXR) signaling pathway (AID 651751; call rule not given here; further: 0% is about no effect); conditions: rPXR reporter cells, luciferase (One-Glo), 24 h
[4] = qHTS assay for small molecule activators of the human pregnane X receptor (PXR) signaling pathway (AID 720659; call rule not given here; further: 0% is about no effect); conditions: DPX-2 HepG2 CYP3A4-luciferase, 24 h; series mostly up to 92.3 µM
[5] = at 45.9 µM (top of the series), tumour line B
[6] = at 45.9 µM (top of the series), tumour line D
[7] = at 46 µM (top of the series), tumour line A
[8] = at 46.1 µM (top of the series), tumour line C
[9] = at 20 µM (top of the series), tumour line C
[10] = at 21.2 µM (top of the series), tumour line B
[11] = at 21.2 µM (top of the series), tumour line D
[12] = at 21.3 µM (top of the series), tumour line A

Sequence of Nuclear receptor subfamily 1 group I member 2 (Rattus norvegicus) (Q9R1A7 whole entry, looked up): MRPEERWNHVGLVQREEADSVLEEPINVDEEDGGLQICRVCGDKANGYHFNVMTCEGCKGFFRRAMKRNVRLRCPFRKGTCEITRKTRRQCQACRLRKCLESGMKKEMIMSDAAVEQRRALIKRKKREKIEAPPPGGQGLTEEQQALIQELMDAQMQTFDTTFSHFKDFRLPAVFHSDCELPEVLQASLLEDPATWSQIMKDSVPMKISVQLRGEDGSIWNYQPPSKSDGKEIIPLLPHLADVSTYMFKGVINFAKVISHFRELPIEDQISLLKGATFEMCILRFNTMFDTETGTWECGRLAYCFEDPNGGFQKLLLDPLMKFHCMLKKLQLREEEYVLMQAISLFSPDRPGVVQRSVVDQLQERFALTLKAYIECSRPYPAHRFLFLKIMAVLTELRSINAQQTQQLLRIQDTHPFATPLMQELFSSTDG

ClCC1CO1 (centres undefined)
inactive: activity, negative = cell killing [1, 5] -15% | activity, negative = cell killing [1, 6] -9.19% | activity, negative = cell killing [1, 7] -27.8% | activity, negative = cell killing [1, 8] -16.2% | Potency [2] | max response [3] 1.11% | outcome [4]

NCC[C@H](O)C(=O)N[C@@H]1C[C@H](N)[C@@H](O[C@H]2O[C@H](CN)[C@@H](O)[C@H](O)[C@H]2N)[C@H](O[C@@H]2O[C@H](CO)[C@@H](O)[C@H]2O)[C@H]1O
inactive: activity, negative = cell killing [1, 9] -6.64% | activity, negative = cell killing [1, 10] -8.33% | activity, negative = cell killing [1, 11] -11.1% | activity, negative = cell killing [1, 12] -21.7% | Potency [2]

O=Cc1ccco1
inactive: activity, negative = cell killing [1, 5] -3.46% | activity, negative = cell killing [1, 6] 2.23% | activity, negative = cell killing [1, 7] -6.89% | activity, negative = cell killing [1, 8] -7% | Potency [2] | max response [3] 4.33% | outcome [4]

CC(=O)OCC(=O)[C@H]1CC[C@H]2[C@@H]3CC[C@H]4C[C@H](O)CC[C@]4(C)[C@H]3C(=O)C[C@]12C
inactive: activity, negative = cell killing [1, 9] -20.2% | activity, negative = cell killing [1, 10] -4.33% | activity, negative = cell killing [1, 11] 0.678% | activity, negative = cell killing [1, 12] -6.64% | Potency [2]

CC(C)CCON=O
inactive: activity, negative = cell killing [1, 5] 0.0037% | activity, negative = cell killing [1, 6] -3.58% | activity, negative = cell killing [1, 7] -24.7% | activity, negative = cell killing [1, 8] 2.53% | Potency [2] | max response [3] 1.54% | outcome [4]

Oc1cc(Cl)c(Cl)cc1Cl
inactive: activity, negative = cell killing [1, 5] -12.6% | activity, negative = cell killing [1, 6] -21.4% | activity, negative = cell killing [1, 7] -39.7% | activity, negative = cell killing [1, 8] -1.02% | Potency [2] | max response [3] 6.93% and 2.63% | outcome [4]

Oc1ccc2c3c1O[C@H]1[C@@H](O)CC[C@@]4(O)[C@@H](C2)N(CC2CCC2)CC[C@]314
inactive: activity, negative = cell killing [1, 5] -15.8% | activity, negative = cell killing [1, 6] -17.2% | activity, negative = cell killing [1, 7] 7.3% | activity, negative = cell killing [1, 8] -0.783% | Potency [2]

[O]=[Cd]
inactive: activity, negative = cell killing [1, 5] -6.73% | activity, negative = cell killing [1, 6] 0.985% | activity, negative = cell killing [1, 7] -15% | activity, negative = cell killing [1, 8] -5.34% | Potency [2] | max response [3] 0.17% | outcome [4]

COc1ccc2c3c1O[C@H]1C(=O)CC[C@H]4[C@@H](C2)N(C)CC[C@]314
inactive: activity, negative = cell killing [1, 5] -6.83% | activity, negative = cell killing [1, 6] -23.5% | activity, negative = cell killing [1, 7] -21.5% | activity, negative = cell killing [1, 8] -7.26% | Potency [2]

O=CC=O
inactive: activity, negative = cell killing [1, 5] 0.224% | activity, negative = cell killing [1, 6] -5.05% | activity, negative = cell killing [1, 7] -22.3% | activity, negative = cell killing [1, 8] 29.7% | Potency [2] | max response [3] -6.34% | outcome [4]

CN(C)[C@@H]1C(=O)C(C(N)=O)=C(O)[C@@]2(O)C(=O)C3=C(O)c4c(O)ccc(Cl)c4[C@@](C)(O)[C@H]3C[C@@H]12
inactive: activity, negative = cell killing [1, 9] -1.9% | activity, negative = cell killing [1, 10] -17.1% | activity, negative = cell killing [1, 11] 7.37% | activity, negative = cell killing [1, 12] -17.5% | Potency [2]

C[C@H]1CC[C@]2(NC1)O[C@H]1C[C@H]3[C@@H]4CC[C@H]5C[C@@H](O)CC[C@]5(C)[C@H]4CC[C@]3(C)[C@H]1[C@@H]2C
active: Potency ([1]; tumour line A) 8.91 µM
inactive: activity, negative = cell killing [1, 5] -14.5% | activity, negative = cell killing [1, 6] -28.2% | activity, negative = cell killing [1, 8] -9.91% | Potency [2]

O=c1[nH]c(=O)n(Cl)c(=O)n1Cl
inactive: activity, negative = cell killing [1, 5] -3.23% | activity, negative = cell killing [1, 6] -0.766% | activity, negative = cell killing [1, 7] -8.9% | activity, negative = cell killing [1, 8] 7.98% | Potency [2] | max response [3] -4.63% | outcome [4]

C[C@]12C=CC(=O)C=C1CC[C@@H]1[C@@H]2CC[C@]2(C)OC(=O)CC[C@@H]12
inactive: activity, negative = cell killing [1, 5] -3.73% | activity, negative = cell killing [1, 6] -7.84% | activity, negative = cell killing [1, 7] -28.6% | activity, negative = cell killing [1, 8] 1.2% | Potency [2]

CNc1ccc(C(=O)CC(O)CCC(C)C2OC(=O)CC(O)CC(=O)CC(O)CC(O)CC(O)CC(O)CC3(O)CC(O)C(C(=O)OC)C(CC(O[C@@H]4O[C@H](C)[C@@H](O)[C@H](N)[C@@H]4O)/C=C/C=C/C=C/C=C/C=C/C=C/C=C/C2C)O3)cc1 (some centres undefined)
inactive: activity, negative = cell killing [1, 5] -16.2% | activity, negative = cell killing [1, 6] 9.06% | activity, negative = cell killing [1, 7] -20.9% | activity, negative = cell killing [1, 8] -13.4% | Potency [2]

CCNCC(O)c1cccc(O)c1 (centres undefined)
inactive: activity, negative = cell killing [1, 9] 5.83% | activity, negative = cell killing [1, 10] -15.1% | activity, negative = cell killing [1, 11] -23% | activity, negative = cell killing [1, 12] -30.1% | Potency [2]

O=[N+]([O-])c1ccccc1
inactive: activity, negative = cell killing [1, 5] -3.33% | activity, negative = cell killing [1, 6] -6.09% | activity, negative = cell killing [1, 7] -9.64% | activity, negative = cell killing [1, 8] -9.59% | Potency [2]

CC(=O)OO
inactive: activity, negative = cell killing [1, 5] -7.1% | activity, negative = cell killing [1, 6] -0.699% | activity, negative = cell killing [1, 7] -24.9% | activity, negative = cell killing [1, 8] 3.69% | Potency [2]

c1cc2c(c(NC3=NCCN3)c1)CCCC2
active: Potency ([1]; tumour line A) 14.1 µM
inactive: activity, negative = cell killing [1, 5] -18.6% | activity, negative = cell killing [1, 6] -28.2% | activity, negative = cell killing [1, 8] 1.62% | Potency [2]

CC(C)Nc1ccc(Nc2ccccc2)cc1
inactive: activity, negative = cell killing [1, 8] -13.8%
active: Potency ([1]; tumour line A) 11.2 µM | Potency ([1]; tumour line B) 17.8 µM | Potency ([1]; tumour line D) 20 µM | Potency [2] 22.4 µM

C[C@]12CCC(=O)C[C@@H]1CC[C@@H]1[C@@H]2CC[C@]2(C)[C@@H](O)CC[C@@H]12
active: Potency ([1]; tumour line A) 12.6 µM
inactive: activity, negative = cell killing [1, 5] -19.9% | activity, negative = cell killing [1, 6] -25.4% | activity, negative = cell killing [1, 8] -25.5% | max response [3] 6.67% and 13%

Reference: PubChem BioAssay (NCATS)
